# Compounds with a hit are over-represented: about 2.2% of the library has one in this group of screens.
# Arbovirus anti = antivirals against arbovirus infection, primary screen, cell-based, full library, 10K replicate subset; arbovirus infection cell-based antiviral screen; inhibition, % at 10 µM; 200,000 tested, 0.37% active; in the data active means inhibition above about 30%
# Ins promoter up = insulin promoter activators in MIN6 cells, imaging, high-content screening, mouse beta cells; MIN6 insulin promoter-GFP reporter; active compounds read high; z-score at 5 µM; 190,000 tested, 0.3% active; AID 1625, 2009;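 active means z-score above 3 at 5 µM with at least 500 cells counted in the well; inconclusive means wells under 500 cells, flagged as cytotoxic or low count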
# p47phox inh = p47phox/p22phox peptide binding inhibitors, primary screen, biochemical, uHTS, NADPH oxidase regulatory subunit; Neutrophil cytosol factor 1 (Homo sapiens), P14598; fluorescence polarization, 2 h; inhibition, % at 24.7 µM; 220,000 tested, 0.53% active; AID 1274, 2008;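 active means inhibition above about 30%, limit read from the data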;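 further: 0% = p47phox with labelled peptide and 100% = labelled peptide alone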
# Target sequence (P14598 whole entry, looked up): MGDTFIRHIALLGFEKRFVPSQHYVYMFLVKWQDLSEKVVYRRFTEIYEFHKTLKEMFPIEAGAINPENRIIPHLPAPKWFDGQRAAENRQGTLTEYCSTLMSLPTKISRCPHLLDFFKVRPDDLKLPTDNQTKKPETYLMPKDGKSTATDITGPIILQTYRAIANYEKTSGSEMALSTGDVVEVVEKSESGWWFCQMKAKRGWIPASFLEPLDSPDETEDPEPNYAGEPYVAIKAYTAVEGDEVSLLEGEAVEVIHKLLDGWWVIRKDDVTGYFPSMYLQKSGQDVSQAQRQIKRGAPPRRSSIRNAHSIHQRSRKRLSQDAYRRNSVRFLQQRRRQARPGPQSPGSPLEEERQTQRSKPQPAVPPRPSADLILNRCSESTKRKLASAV
# HMGR II inh = inhibitors of E. faecalis class II HMGR, primary screen, biochemical, Enterococcus faecalis; purified E. faecalis HMGR, NADPH absorbance 340 nm kinetic; inhibition, % at 10 µM; 190,000 tested, 0.41% active; AID 1066, 2008;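 active means inhibition above a set limit, the median over all tested compounds plus 3 SD, cut at about 9.5% in these data; inconclusive means no clear call, values can overlap the other calls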;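 further: enzyme runs in reverse so mevalonate oxidation gives rising NADPH absorbance; 0% = complete reaction with DMSO and 100% = background rate lacking mevalonate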
# Autophagy HCS = autophagy modulators in MEF cells, primary screen, imaging, high-content, MEF GFP-LC3; MEF GFP-LC3 puncta imaging; test concentration mostly 10 µM; 190,000 tested, 0.98% active; calls only at 10 µM (by protocol);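 active means percentage of spot-positive cells more than 3 SD above its plate mean, without a fluorescence outlier flag or 80% toxicity; inconclusive means no clear call, values can overlap the other calls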;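 further: spot-positive cell cutoff set from DMSO-treated cells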
# DTT redox prof = compounds producing H2O2 with reducing agent – biochemical, NIH compound library profiling, artefact control for MLSCN library redox annotation, primary screen | DTT-dependent redox cycling H2O2, phenol red/HRP absorbance; 100% = 100 µM peroxide control, 0% = buffer | activation, % at 10 µM | 200,000 tested, 0.03% active | AID 878, 2007;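 active means activation of at least 50% relative to the plate's high and low controls in the primary single-dose screen; inactive means activation below 50%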;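 further: compound incubated with DTT at 0.8 mM final as the reducing agent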
# The depositor's hits bear a star; i = inactive; ? = inconclusive; / = no result given; + = active, no number.
SMILES,Arbovirus anti,Ins promoter up,p47phox inh,HMGR II inh,Autophagy HCS,DTT redox prof
O=C1CCC(=O)N1CCC(c1ccc(F)cc1)c1ccco1 (centres undefined),3,/,-9,1,i,-1
CN(C)C(=O)CSc1n[nH]c(=O)[nH]c1=O,-3,-0.32,-1,20*,i,-1
C=CCc1cccc(/C=N/NC(=O)CCCNc2ccc(C)cc2)c1O,-27,-0.07,94*,-8,i,0
CCOc1ccc(S(=O)(=O)N2CCN(c3ccccc3OC)CC2)c2cccnc12,34*,-1.2,-11,0,i,0
CCc1ccc2oc(-c3cc(N)ccc3O)nc2c1,-27,0.65,-17,2,i,1
CCOc1ccc(Oc2ccc(-c3nnc(-c4ccccc4)o3)cc2[N+](=O)[O-])cc1,1,-0.68,12,-8,+,-1
CCOC(=O)Cn1c2ccc(F)cc2c2nc(C)sc21,-3,3.7*,-14,-6,i,-1
CCOC(=O)c1c(C)[nH]c(C)c1C(=O)COC(=O)c1ccc(OC)c(OC)c1,9,-0.42,10,-2,i,-1
NCC(O)(c1ccc(Cl)cc1)c1ccc(Cl)cc1,-23,-1.1,-2,-3,+,-1
Cc1cc(=O)oc2cc(OCC(=O)Nc3cccc(S(=O)(=O)N(C)C)c3)ccc12,4,0.46,31*,1,i,/
CCN(CC)CCOC(=O)c1ccc(NC(=O)/C=C/c2cccs2)cc1,-2,-0.12,-4,-5,i,0
Cc1nn(C)cc1CN(C)C(=O)CCc1nnc(CCC2CCCCC2)o1,1,-0.22,5,-3,i,0
O=C(O)c1ccc(-c2nc(-c3ccc(Cl)cc3)cs2)cc1,41*,1.1,-8,2,i,-1
CC(=O)OC(C(=O)NCc1ccc(F)cc1)c1ccccn1 (centres undefined),4,3.9*,-15,-3,i,1
N#CC(C#N)=C1NC2(CCCCC2)Cc2ccccc21,/,-0.9,-9,/,/,/
COc1cccc(-c2csc(N3CCN(C(=O)Nc4ccc(Cl)cc4)CC3)n2)c1,-14,/,-26,9.9*,i,-1
O=C(CCl)Nc1cccc2ncccc12,24,4*,-6,1,i,0
COC(=O)c1c(NC(=O)/C=C/C(=O)O)sc(Cc2ccccc2)c1C,10,-0.2,-1,-4,i,0
Cc1ccc([N+](=O)[O-])cc1N/C=C1\CCCCC1=O,-2,1.4,-6,-9,i,-1
CCn1ncc(Cl)c1C(=O)NC(C)c1ccccc1 (centres undefined),6,-0.12,-8,-1,i,0
CC(C)NC(=O)C(=O)NCCc1ccc(Cl)cc1,5,/,-1,-7,i,0
CCOC(=O)C(NC(=O)c1cccc(Cl)c1)(OCc1ccc(F)cc1)C(F)(F)F (centres undefined),49*,-0.18,1,2,i,0
Cc1cc(C)c2cc(CN(CCN3CCCC3)C(=O)Nc3ccc(F)cc3)c(=O)[nH]c2c1,-7,-1.3,-49,-5,i,-1
O=c1[nH]ncn1-c1ccccc1C(F)(F)F,6,-0.67,-4,-4,i,1
COCC(C)n1c(SCC(=O)N2CCc3ccccc3C2)nc2ccccc2c1=O (centres undefined),18,0.13,-1,1,i,0
SMILES,Arbovirus anti,Ins promoter up,p47phox inh,HMGR II inh,Autophagy HCS,DTT redox prof
O=C(COC(=O)C1CCN(C(=O)c2ccc(Cl)cc2)CC1)NC1CCS(=O)(=O)C1 (centres undefined),8,-0.71,-8,-4,i,-1
COc1ccc(C(CCNC(C)c2ccccc2)C(C)C)cc1 (centres undefined),/,0.38,42*,/,/,/
CCOC(=O)C1CCN(S(=O)(=O)c2ccc(C(C)(C)C)cc2)CC1,2,-0.32,-7,1,i,0
Nc1nnnn1/N=C/c1ccc(O)cc1,-2,/,3,-5,i,1
Cc1cc2c(C)nc(N/N=C/c3ccc([N+](=O)[O-])cc3)nc2o1,-5,0.06,44*,-5,i,1
CC(C)n1c(=O)[nH][nH]c1=S,/,/,43*,/,/,/
CCOC(=O)C1=C(CN2CCCCC2)NC(=O)NC1c1cc(C)ccc1C (centres undefined),-3,/,-7,-8,i,0
Cc1ccc(S(=O)(=O)N(C)CCCC(=O)NC(C)(C)C)cc1,2,0.27,4,12*,i,1
O=C1COc2ccc(C(=O)COC(=O)c3cnc(Cl)c(Cl)c3)cc2N1,-1,-0.72,-9,-1,i,-2
c1ccc(CCC2CCCCN2Cc2nc(C3CC3)no2)cc1 (centres undefined),-8,0.18,-9,-7,i,-1
COCCNC(=O)C(c1ccc(Cl)cc1)N(CCOC)C(=O)CCC(=O)Nc1nccs1 (centres undefined),-2,0.22,1,3,i,-1
Nc1c(C(=O)O)sc2nc(-c3ccccc3)cc(-c3ccc(F)cc3)c12,/,0.84,-22,/,/,/
CCN(CC)C(=O)CSc1nc(-c2ccccc2)ccc1C#N,-2,-0.7,6,-1,i,0
CC(C)CSC1=NSC2=NC(=O)/C(=C\c3coc4ccccc4c3=O)C(=N)N12,52*,0.09,-73,-8,i,0
COc1ccc(COc2cc(-c3cccc(OC)c3)nc3ccc(NC(=O)c4cccnc4)cc23)cc1,-22,/,-20,-1,+,0
Cc1cc(C)c(NC(=O)COc2ccccc2C(=O)Nc2ccc3c(c2)oc2ccccc23)c(C)c1,4,-0.92,-1,-7,+,1
COCCn1c(-c2ccc(Cl)cc2Cl)nc2c(c(=O)c3ccccc3n2C)c1=O,7,-0.36,-8,-1,+,0
COc1cc(-c2nnc(-c3ccccc3)o2)cc(OC)c1OC,5,/,32*,-3,i,2
O=C(NC1=NCCS1)C1Cc2ccccc2CN1C(=O)c1ccccc1 (centres undefined),2,3.1*,-15,3,i,-1
C=CCOc1c(Br)cc(/C=N/Nc2ccc(C(=O)O)cc2)cc1OCC,31*,0.13,-15,1,i,0
CCc1nnc(NCC(=O)N2CCc3ccccc32)s1,4,0.02,+,2,i,1
COc1ccc(C)cc1NC(=O)C(Sc1nnnn1C)c1ccccc1 (centres undefined),-9,-0.11,-10,15*,i,0
